# BaF3 tox – reduces parental Ba/F3 cell viability, JAK2V617F counter-screen. CellTiter-Glo ATP luminescence. inhibition, % at 5.6 µM. hit rate 1.1% among 220,000. AID 1486;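 active = inhibition above a per-campaign cutoff, the mean inhibition of all tested compounds plus 3 SD, cut at about 27% in these data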;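 also: 0% = DMSO wells and 100% = JAK Inhibitor I control wells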
# DNA FID counter – fluorescent intercalator displacement, NS3 helicase counter-screen | DNA fluorescent intercalator displacement, fluorescence | hit rate 0.17% among 290,000 | inhibition, % at 7.9 µM; in the data active = inhibition above about 37%;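 also: 0% = vehicle and 100% = reference compound; higher means more ethidium bromide displaced from hairpin DNA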
# KLF5 inh – suppresses KLF5 promoter-driven expression | DLD-1 KLF5 promoter-luciferase reporter, luminescence | inhibition, % at 5 µM | hit rate 0.23% among 290,000 | AID 1700;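 active = inhibition above a per-plate limit of that plate's mean compound inhibition plus 3 SD, cut at about 60% in these data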;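 also: 0% = DMSO wells and 100% = LY294002 at 200 µM; higher means less KLF5 promoter-driven luciferase light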
# Ba/F3 V617F tox – lowers viability of Ba/F3 cells expressing EpoR and JAK2V617F | AID 1446 | inhibition, % at 5.6 µM | hit rate 1.1% among 220,000 | ATP luminescence;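 active = inhibition above the campaign mean plus 3 SD over all tested compounds, cut at about 24% in these data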;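 also: cytokine-independent growth of Ba/F3 cells driven by EpoR plus mutant JAK2; 0% = DMSO-treated cells and 100% = JAK inhibitor I control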
# IEC-6 cytotox – IEC-6 cytotoxicity, counter-screen for KLF5 inhibitors; inhibition, % at 5 µM; AID 1825; hit rate 0.78% among 290,000; luminescence viability;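 also: 0% = plate median of test compound wells and 100% = cytotoxic reference compound wells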
# GPR7 antagonist – blocks human GPR7 receptor signaling | GPR7-expressing cells, fluorescence antagonist assay | inhibition, % at 4.4 µM | hit rate 1.1% among 290,000; in the data active = inhibition above about 16%, passing the limit was not always enough;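 also: cells stimulated with the agonist NPW; 0% = agonist with vehicle and 100% = vehicle without agonist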
# Target sequence (P48145 whole entry, looked up): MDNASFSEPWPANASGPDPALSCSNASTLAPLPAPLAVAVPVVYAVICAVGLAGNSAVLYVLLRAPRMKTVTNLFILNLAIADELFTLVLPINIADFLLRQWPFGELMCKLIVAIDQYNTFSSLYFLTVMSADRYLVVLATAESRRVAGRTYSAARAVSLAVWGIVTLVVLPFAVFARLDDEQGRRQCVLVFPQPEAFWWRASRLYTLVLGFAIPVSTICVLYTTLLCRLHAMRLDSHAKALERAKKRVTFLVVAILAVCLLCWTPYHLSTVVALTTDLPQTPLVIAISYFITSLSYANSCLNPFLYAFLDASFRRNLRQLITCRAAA
# GPR7 antag conf – human GPR7 antagonism, confirmation assay. GPR7-expressing cells, calcium fluorescence antagonist mode. AID 1952. shares compounds with GPR7 antagonist. hit rate 52% among 2,400. inhibition, % at 4.4 µM; in the data active = inhibition above about 24%;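 also: stimulated with the GPR7 agonist NPW; 0% = agonist plus vehicle and 100% = vehicle alone without agonist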
# MCHR1 antagonist – counter-screen for GPR7 antagonists: antagonists of human MCHR1 | MCHR1-expressing cells, fluorescence antagonist assay | shares compounds with GPR7 antagonist | hit rate 62% among 2,400 | inhibition, % at 4.4 µM | AID 2148;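 also: 0% = vehicle with agonist and 100% = vehicle without agonist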
# Numbers without * were called inactive; . = not tested or not shown; ! = not active in a repeat. Only some compounds are listed: those with a hit (about 2.6% of all), similar ones and a draw of the others. Rule as the data show it, unless noted: active = inhibition above about 22%; inactive = the rest.
SMILES,BaF3 tox,DNA FID counter,KLF5 inh,Ba/F3 V617F tox,IEC-6 cytotox,GPR7 antagonist,GPR7 antag conf,MCHR1 antagonist
O=C(CN1CCOCC1)Nc1ccc2c(c1)OCO2,2,4,-2,0,0,-4,.,.
COc1ccccc1/C=C(/C#N)C(=O)O,1,-3,-11,0,2,17,-24,16
Cc1cccc(NC(=O)[C@H](Cc2c[nH]c3ccccc23)NC(=O)[C@@H]2Cc3ccccc3CN2)c1,.,8,20,.,-2,5,.,.
CN1CCN(S(=O)(=O)c2cccs2)CC1,0,1,-31,-1,0,8,.,.
O=C(c1cccc(Cl)c1)N1CCN(C2CCCCC2)CC1,.,1,-12,.,2,50*,5,-2
NS(=O)(=O)c1ccc(CNC(=S)Nc2ccc(Cl)c(Cl)c2)cc1,9,6,-25,5,7,33*,41*,40*
CCN(CC)S(=O)(=O)c1cc(C(=O)OC)ccc1Cl,-2,1,-3,-3,4,37*,-1,-4
CC(C)(C)c1cc(CN2CCCCC2)cc(C(C)(C)C)c1O,5,7,-22,2,1,23*,16,29*
CCCCC(c1nnnn1C1CCCC1)N1CCN(C2CCCCC2)CC1 (configuration not stated),4,-1,-27,-2,-1,42*,47*,21
COc1ccc2c(c1)C(C)CC(C)(C)N2C(=O)CSc1nc2ccccc2s1 (configuration not stated),7,-28,0,2,-1,22*,26*,54*
COc1cc(/C=C/C(=O)N[C@@H](Cc2c[nH]c3ccccc23)C(=O)O)ccc1O,.,-26,4,.,3,-13,.,.
CCCCNC(=O)N1CCCC(C(=O)c2cc(C)c(OC)c(C)c2)C1 (configuration not stated),.,-30,-13,.,3,-14,.,.
O=C(O)[C@H]1CCCC[C@H]1C(=O)Nc1ccc(S(=O)(=O)N2CCCCC2)cc1,.,-33,10,.,-2,23*,-17,-5
Cc1cccc(C(c2c(C)nn(-c3ccccc3)c2N)c2c(C)nn(-c3ccccc3)c2N)c1,4,-37,0,-2,10,21*,21,12
C=C(CCC(=O)c1ccccc1)C(=O)c1ccccc1,2,-6,-21,4,18,46*,86*,78*
O=C(CN(C(=O)c1csnn1)c1cccc(F)c1)NC1CCCC1,.,-11,-9,.,-5,28*,4,1
CN(C)CCCN(C(=O)c1cc(-c2cccs2)nc2ccccc12)c1nc2ccc(F)cc2s1,.,40*,-35,.,-1,30*,58*,58*
c1ccn2cc(-c3ccc4c(c3)OCCO4)nc2c1,14,-2,-23,13,11,-7,.,.
CC(=O)c1ccc(NC(=O)CSc2ccc(-c3sc(C)nc3C)nn2)cc1,.,-22,-22,.,-2,26*,43*,76*
O=C(NCCN1CCOCC1)c1c(O)nc2ccccn2c1=O,.,-1,-43,.,-1,-9,.,.
Cc1cc(C)cc(NC(=O)Nc2ccc3c(c2)N(C)C(=O)CS3)c1,6,-13,-38,-1,7,25*,30*,76*
NNC(=O)CCc1c[nH]c2ccccc12,1,-6,-21,-3,2,-5,.,.
Cc1ccc(CSCCNC(=O)CSCc2ccc([N+](=O)[O-])cc2)cc1,3,-9,12,-1,-5,27*,49*,45*
CCOC(=O)N/N=C/c1cn(CCCOc2ccccc2)c2ccccc12,2,-15,-29,-5,-4,27*,9,44*
COc1ccccc1Cn1c(=S)[nH]c2cc(C(=O)N3CCC(C(N)=O)CC3)ccc2c1=O,.,-34,-10,.,4,25*,7,12
SMILES,BaF3 tox,DNA FID counter,KLF5 inh,Ba/F3 V617F tox,IEC-6 cytotox,GPR7 antagonist,GPR7 antag conf,MCHR1 antagonist
CN1CCN(c2nc(-c3ccc(Cl)cc3)nc3ccccc23)CC1,.,39*,-2,.,2,53*,41*,36*
Cc1ccc(-c2nnc(N3CCN(C(=O)c4cccs4)CC3)c3ccccc23)cc1,0,-8,9,0,2,-3,.,.
CCOC(=O)CSc1nc(N)c(C#N)c(-c2ccc(OCC)cc2)c1C#N,3,2,-16,0,2,22*,10,22*
CN(C)S(=O)(=O)c1cccc(NC(=S)NC(=O)C2CCCCC2)c1,3,-11,-19,-4,3,32*,1,35*
Cn1cc(CNCc2cn[nH]c2-c2ccc(F)cc2)c(-c2ccc3c(c2)OCCO3)n1,14,11,-9,4,6,-1,.,.
CC(=O)Nc1cccc(NC(=O)Nc2cccc(Cl)c2C)c1,7,-2,-36,-1,-4,-2,.,.
Cc1ccc(S(=O)(=O)c2nc(-c3ccccc3Br)oc2N(C)C)cc1,.,-24,-1,.,2,-12,.,.
CCn1c(COc2cccc(OC)c2)nnc1SCC(=O)NCC1CCCO1 (configuration not stated),.,-28,-40,.,-5,25*,-12,-6
Cc1nonc1CN(C)C(=O)c1cc(COc2ccc(F)cc2Cl)on1,.,-20,-47,.,3,30*,24,26*
CCOCCCNCC(=O)NC1(C)C2CCC(C2)C1(C)C (configuration not stated),1,10,-18,-4,1,4,.,.
CCOC(=O)C1CCCN(C(=O)c2cnn3c(C(F)(F)F)cc(-c4ccccc4)nc23)C1 (configuration not stated),2,-28,-9,1,3,25*,14,10
Cc1nn(CC(=O)NCCc2ccc(Cl)cc2Cl)c(C)c1[N+](=O)[O-],0,1,-3,13,21,12,.,.
COc1ccc(C(CNC(=O)COc2ccc(Cl)c(C)c2)N2CCCCC2)cc1 (configuration not stated),.,19,4,.,-4,28*,30*,19
COc1ccc(NC(=O)CSc2nnc(COc3ccccc3)n2Cc2ccco2)cc1OC,3,-31,-36,-2,3,-5,.,.
COC(=O)c1ccc(C)c(NS(=O)(=O)c2ccc(C)c([N+](=O)[O-])c2)c1,1,0,-10,1,-1,1,.,.
CN(C)CCCN1c2ccccc2Sc2ccc(Cl)cc21,6,21,-4,0,3,35*!,46*,57*

# Source: PubChem (The Scripps Research Institute Molecular Screening Center)
